According to PubChem BioAssay (NCI):
About 83,000 compounds went through this panel and 20% of them were active in at least one assay; those are over-represented in the sample as a whole.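 Assay: single dose, 48 h. Readout: percent growth (0 = no net growth; negative = cell death). Active: <10.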 Activity calls are given as the source filed them.

How the values were obtained:
Test in all cases: NCI-60 one-dose screen, 48 h (100 = growth as untreated, 0 = no growth, -100 = all killed)
Details in all cases: 10 µM
NCI-H23 lung = tested on: NCI-H23 lung
NCI-H226 lung = tested on: NCI-H226 lung
HOP-62 NSCLC = tested on: HOP-62 NSCLC
NCI-H460 lung = tested on: NCI-H460 lung
NCI-H522 lung = tested on: NCI-H522 lung
A549/ATCC NSCLC = tested on: A549/ATCC NSCLC
786-0 renal = tested on: 786-0 renal
COLO 205 colon = tested on: COLO 205 colon
DU-145 prostate = tested on: DU-145 prostate
K-562 leukemia = tested on: K-562 leukemia
MDA-MB-231 breast = tested on: MDA-MB-231 breast
RXF 393 renal = tested on: RXF 393 renal
SF-268 CNS = tested on: SF-268 CNS
SF-295 CNS = tested on: SF-295 CNS
SF-539 CNS = tested on: SF-539 CNS
UACC-257 melanoma = tested on: UACC-257 melanoma
M14 melanoma = tested on: M14 melanoma
HOP-92 NSCLC = tested on: HOP-92 NSCLC
MALME-3M melanoma = tested on: MALME-3M melanoma

SMILES | growth (NCI-H23 lung) | growth (NCI-H226 lung) | growth (HOP-62 NSCLC) | growth (NCI-H460 lung) | growth (NCI-H522 lung) | growth (A549/ATCC NSCLC) | growth (786-0 renal) | growth (COLO 205 colon) | growth (DU-145 prostate) | growth (K-562 leukemia) | growth (MDA-MB-231 breast) | growth (RXF 393 renal) | growth (SF-268 CNS) | growth (SF-295 CNS) | growth (SF-539 CNS) | growth (UACC-257 melanoma) | growth (M14 melanoma) | growth (HOP-92 NSCLC) | growth (MALME-3M melanoma)
COc1ccc(C(=O)c2cc3c(OC)c(OC)c(OC)cc3[nH]2)cc1 | 32.3% (inactive) | 86.5% (inactive) | 77.8% (inactive) | 16.8% (inactive) | 25.4% (inactive) | 36.6% (inactive) | 73.2% (inactive) | 37.4% (inactive) | 81.8% (inactive) | 7.74% (active) | 56.3% (inactive) | 72% (inactive) | 63.5% (inactive) | 143% (inactive) | 66.1% (inactive) | 87.8% (inactive) | 30.2% (inactive) |  | 
Nc1nccc(OCCO)n1 | 99.8% (inactive) | 96.1% (inactive) | 94% (inactive) |  | 90.7% (inactive) | 97.4% (inactive) | 102% (inactive) | 110% (inactive) | 104% (inactive) | 99.3% (inactive) | 108% (inactive) | 117% (inactive) | 101% (inactive) | 97.5% (inactive) | 101% (inactive) | 97.6% (inactive) | 102% (inactive) | 113% (inactive) | 108% (inactive)
COc1ccc(/C(=N\N)C(=O)c2ccccc2)cc1 (tested in a mixture with another compound) | 96.8% (inactive) | 95.6% (inactive) | 100% (inactive) |  | 72.7% (inactive) | 90.4% (inactive) | 105% (inactive) | 110% (inactive) | 108% (inactive) | 101% (inactive) | 102% (inactive) | 96.9% (inactive) | 96.2% (inactive) | 89% (inactive) | 114% (inactive) | 90.8% (inactive) | 124% (inactive) | 82.7% (inactive) | 106% (inactive)
CC(C)(C)OC(=O)CC(S(=O)(=O)c1ccccc1)S(=O)(=O)c1ccccc1 | 102% (inactive) | 94.5% (inactive) | 103% (inactive) |  | -36.4% (active) | 112% (inactive) | 105% (inactive) | -98.1% (active) | 94.2% (inactive) | 43.9% (inactive) | 103% (inactive) | 69.4% (inactive) | 102% (inactive) | 110% (inactive) | 107% (inactive) | 91.9% (inactive) | 116% (inactive) | 122% (inactive) | -41.1% (active)
O=C(N/N=C/c1c(Cl)cccc1Cl)c1ccccc1Nc1cccc(C(F)(F)F)c1 | 102% (inactive) | 99.4% (inactive) | 111% (inactive) | 88.6% (inactive) | 84.9% (inactive) |  | 102% (inactive) | 126% (inactive) |  | 77.2% (inactive) | 83.2% (inactive) |  | 95.5% (inactive) | 61.5% (inactive) | 75% (inactive) | 102% (inactive) | 99.4% (inactive) |  | 
CSc1nc2c(c(=O)n1C)CN(Cc1ccccc1)C(=O)CN2 | 93.5% (inactive) | 96% (inactive) | 82.7% (inactive) | 106% (inactive) | 79.6% (inactive) | 91% (inactive) | 91.9% (inactive) | 113% (inactive) | 109% (inactive) | 85.2% (inactive) | 96.8% (inactive) | 75.2% (inactive) | 104% (inactive) | 103% (inactive) | 91.1% (inactive) | 86.9% (inactive) | 88.6% (inactive) |  | 
CCOC(=O)c1cc(C(=O)c2cc(OC)c(OC)c(OC)c2)n2nc(C)ccc12 | 39.2% (inactive) | 79.5% (inactive) | 51.2% (inactive) |  | 3.82% (active) | 26.8% (inactive) | 54.4% (inactive) | -39.4% (active) | 21.1% (inactive) | 9.56% (active) | 45.8% (inactive) | 33.6% (inactive) | 56.2% (inactive) | 41% (inactive) | 15% (inactive) | 55.5% (inactive) | 21% (inactive) | 50.1% (inactive) | 77.9% (inactive)
CCN(CC)CCCC(C)N=C(C1=C(C(=NC(C)CCCN(CC)CC)c2cccc(OC)c2)C(=O)NC1=O)c1cccc(OC)c1 (stereo not given) | -18.4% (active) | -43.4% (active) | -57.5% (active) | -47.1% (active) | -64.5% (active) |  | -8.78% (active) | -89.9% (active) | -5.08% (active) | -44.2% (active) |  | -64.8% (active) | -29.5% (active) | -53.5% (active) | -85.3% (active) | -95.2% (active) | -77.5% (active) |  | 
COc1cc(-c2ccc(N=Nc3ccc4c(S(=O)(=O)O)ccc(N)c4c3O)c(OC)c2)ccc1N=Nc1ccc2c(S(=O)(=O)O)ccc(N)c2c1O | 101% (inactive) | 102% (inactive) | 85.9% (inactive) | 108% (inactive) | 105% (inactive) | 106% (inactive) | 120% (inactive) |  | 122% (inactive) | 121% (inactive) | 106% (inactive) | 93.3% (inactive) | 102% (inactive) |  | 102% (inactive) | 109% (inactive) | 107% (inactive) |  | 
COC(=O)CC[C@@H](C)[C@H]1CC[C@H]2[C@@H]3CC[C@@H]4C[C@H](O)CC[C@]4(C)[C@H]3C[C@H](O)[C@]12C | 116% (inactive) | 102% (inactive) | 109% (inactive) | 110% (inactive) |  | 102% (inactive) | 107% (inactive) | 101% (inactive) | 118% (inactive) | 76.4% (inactive) | 120% (inactive) | 110% (inactive) | 95.6% (inactive) | 100% (inactive) | 111% (inactive) | 110% (inactive) | 102% (inactive) |  | 
CC1=NN(C(=O)c2nn(-c3ccc(Cl)cc3)cc2O)C(=O)C1 | 52.5% (inactive) | 40.3% (inactive) | 44.1% (inactive) | 24% (inactive) | 42.3% (inactive) | 45.6% (inactive) | 56.5% (inactive) |  | 52.4% (inactive) | 15.3% (inactive) | 63.2% (inactive) | 56.9% (inactive) | 38.4% (inactive) | 67% (inactive) | 51.9% (inactive) | 74.5% (inactive) | 50.9% (inactive) |  | 
Cc1cc(Cl)ccc1Nc1nc(C(F)(F)F)ccc1C(=O)N/N=C/c1c(Cl)cccc1Cl | 19% (inactive) | 7.42% (active) | -4.74% (active) | 1.31% (active) | -16.7% (active) |  | -63.5% (active) | -52.8% (active) |  | 7.36% (active) | -17.2% (active) |  | 12.8% (inactive) | -37.7% (active) | 5.69% (active) | 13.1% (inactive) | 7.93% (active) |  | 
NNC(=O)Oc1c(Cl)cc(Cl)cc1[N+](=O)[O-] | 97.8% (inactive) | 106% (inactive) | 94.6% (inactive) |  | 96.9% (inactive) | 96.9% (inactive) | 105% (inactive) | 110% (inactive) | 103% (inactive) | 102% (inactive) | 113% (inactive) | 113% (inactive) | 102% (inactive) | 103% (inactive) | 105% (inactive) | 104% (inactive) | 101% (inactive) | 115% (inactive) | 94.4% (inactive)
COc1ccc(C2CC(c3cc(OC)c(OC)c(OC)c3)=NN2)cc1 (stereo not given) | 86.6% (inactive) | 93.2% (inactive) | 98.1% (inactive) | 51.5% (inactive) | 53.3% (inactive) | 51.7% (inactive) | 92.1% (inactive) | 55.1% (inactive) | 91.5% (inactive) | 11.2% (inactive) | 86.8% (inactive) | 92.5% (inactive) | 74.2% (inactive) | 48.1% (inactive) | 78.7% (inactive) | 120% (inactive) | 92.6% (inactive) |  | 
Cc1ccc(NC(=S)NNC(=S)Nc2ccc(C)cc2)cc1 | 72.8% (inactive) | 94.7% (inactive) | 45.2% (inactive) | 89.4% (inactive) | 32.7% (inactive) | 67% (inactive) | 58.9% (inactive) |  | 102% (inactive) | 19.4% (inactive) | 72.5% (inactive) | 91.5% (inactive) | 85% (inactive) | 30% (inactive) | 62.5% (inactive) | 75.8% (inactive) | 44.2% (inactive) |  | 
c1ccc(/C(=N\Nc2ccc3ccccc3n2)c2ccccn2)cc1 | 21.3% (inactive) | 3.53% (active) | 5.49% (active) | 5.49% (active) | -2.13% (active) |  | -35.9% (active) |  |  | 8.58% (active) | 29.8% (inactive) |  | 19.6% (inactive) | -15.8% (active) | -12.4% (active) | 16% (inactive) | -41.8% (active) |  | 
